Compounds with a hit are over-represented: about 0.58% of the library has one in this group of screens.
Eya2 inh: blocks the phosphatase activity of human Eya2; recombinant Eya2, OMFP fluorescence dephosphorylation (OMFP is methylfluorescein phosphate); hit rate 0.006% among 330,000; O00167; Potency, µM (top dose mostly 76.9 µM), inactives show at the highest dose activity, negative = inhibition, actives largely listed as inhibitors; note: potency is the fitted concentration of half-maximal effect; % is set by controls: 0 for no effect and ±100 for the full control effect
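Eya2 protein (added as 0.2 uM solution) was preincubated with compound for 10 min at ambient temperature in 50 mM HEPES pH 7.5, 50 mM NaCl, 5 uM MgCl2, 0.05% BSA, 1 mM DTT. OMFP (added at 50 uM) then reacted 10 min; fluorescence read at 485/525 nm.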
CtBP-E1A inh: blocks the CtBP interaction with E1A; AlphaScreen GST-E1A/His-CtBP binding, 1536-well; hits give low values; activity change, % (no concentration beside the values); hit rate 0.49% among 340,000; in the data active = activity change below about -65%; inconclusive = mostly about -30% to -63%; note: % is set by controls: 0 for no effect and ±100 for the full control effect
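Homogeneous bead-based format: GST-tagged E1A captured on glutathione donor beads, His-tagged CtBP on nickel acceptor beads; compounds precede bead addition by 2 h at 37 °C.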
Six1-Eya2 inh: blocks human Six1 binding to Eya2. AlphaScreen GST-Six1/His-Eya2 binding, biochemical; hits give low values. activity change, % (no concentration beside the values). hit rate 0.56% among 360,000. AID 651725; in the data active = activity change below about -65%; inconclusive = mostly about -30% to -63%; note: % is set by controls: 0 for no effect and ±100 for the full control effect
Target sequence (O00167 whole entry, looked up): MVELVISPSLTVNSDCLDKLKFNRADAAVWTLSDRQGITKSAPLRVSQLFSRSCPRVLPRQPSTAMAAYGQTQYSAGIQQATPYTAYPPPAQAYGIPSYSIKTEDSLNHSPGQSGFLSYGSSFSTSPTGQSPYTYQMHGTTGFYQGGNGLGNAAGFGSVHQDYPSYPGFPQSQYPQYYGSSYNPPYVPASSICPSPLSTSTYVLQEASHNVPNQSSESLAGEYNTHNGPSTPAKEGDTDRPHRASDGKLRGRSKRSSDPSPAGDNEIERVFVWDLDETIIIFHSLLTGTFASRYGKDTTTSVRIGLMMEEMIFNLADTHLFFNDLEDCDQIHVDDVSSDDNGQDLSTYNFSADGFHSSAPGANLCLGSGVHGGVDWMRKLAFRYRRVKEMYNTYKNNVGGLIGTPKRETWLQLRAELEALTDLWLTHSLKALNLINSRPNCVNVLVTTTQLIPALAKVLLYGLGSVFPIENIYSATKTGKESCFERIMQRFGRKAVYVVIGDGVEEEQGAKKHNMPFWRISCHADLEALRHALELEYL
Target sequence (Q15475 whole entry, looked up): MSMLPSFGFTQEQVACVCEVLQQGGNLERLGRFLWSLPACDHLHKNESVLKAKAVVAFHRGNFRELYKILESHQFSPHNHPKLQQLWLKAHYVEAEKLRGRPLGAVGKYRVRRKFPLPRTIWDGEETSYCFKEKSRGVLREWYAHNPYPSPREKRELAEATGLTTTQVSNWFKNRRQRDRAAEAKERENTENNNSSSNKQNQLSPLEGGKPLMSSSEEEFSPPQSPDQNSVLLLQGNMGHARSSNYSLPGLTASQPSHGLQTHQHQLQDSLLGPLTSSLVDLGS
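Compounds are tested against tagged Six1 and Eya2 proteins bridged by glutathione donor and nickel acceptor beads; after a one-hour incubation at 37 °C without light, AlphaScreen emission is recorded.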
Glioma ERSR ind: ER stress response induction in glioma; U87-MG GRP78 promoter luciferase reporter, 16 h; Potency, µM, inactives show at the highest dose activation, hits mostly activators; hit rate 0.02% among 420,000; note: potency is the fitted concentration of half-maximal effect; series mostly up to about 76 µM; % of control where 0% means no effect; nearly all actives have a fitted effect of over 35% in size
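Stably transfected U87-MG glioma cells carrying a GRP78-based luciferase sensor; 16 h compound incubation. Luminescence end-point read 10 min after Bright-Glo addition at room temperature.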
* = called active by the depositor; ? = inconclusive; . = not tested or not shown; ! = repeats disagree. Unless noted, calls come from the whole dose curve; as a rule, active = well fitted curve in the direction sought with a large enough effect; inconclusive = small, poorly fitted or top-dose-only effect, or another doubt; inactive = no such curve, though single readings can be large; an effect the other way counts as inactive or inconclusive.

SMILES	Eya2 inh	CtBP-E1A inh	Six1-Eya2 inh	Glioma ERSR ind
COc1cc(CCN)c(OC)cc1Br	.	.	.	-2%
CCC1CC2CC3c4[nH]c5ccc(OC)cc5c4CCN(C2)C13 (centres undefined)	.	.	.	-5%
COc1ccc(CCn2c(O)c(C=NCc3cccnc3)c(=O)[nH]c2=O)cc1OC	-9%	3	-1	-3%
[Cl][Pt+2][Cl].[NH-]C1CCCCC1[NH-] (centres undefined)	9%	-73*	?	0%
CC1OC(O[C@H]2C[C@@H](O)[C@]3(CO)[C@H]4[C@H](O)C[C@]5(C)[C@@H](C6=CC(=O)OC6)CC[C@]5(O)[C@@H]4CC[C@]3(O)C2)C(O)C(O)C1O (some centres undefined)	.	.	.	-7%
C[n+]1c2ccccc2nc2ccc(NCCO)cc21	-17%	-70*	-73*	-6%
C=Cn1ccnc1P(=S)(c1nccn1C=C)c1nccn1C=C	8%	-91*	?	-1%
C[C@H]1O[C@@H](O[C@H]2[C@@H](O)C[C@@H](O[C@H]3[C@@H](O)C[C@H](O[C@H]4CC[C@@]5(C)[C@H](CC[C@@H]6[C@@H]5CC[C@]5(C)[C@@H](C7=CC(=O)OC7)CC[C@]65O)C4)O[C@@H]3C)O[C@@H]2C)C[C@H](O)[C@@H]1O	.	.	.	-8%
CCn1nc(-c2ccccc2)nc2c(=O)n(C)c(=O)nc1-2	56µM*	-26	-27	-17%
[Hg+][c]1ccccc1	.	.	.	-12%
COC(=O)C1=C(C(=O)OC)SC2(S1)C(C(=O)OC)=C(C(=O)OC)Sc1c2ssc1=O	.	6	-91*	-14%
CN[C@H]1C[C@@H](N)[C@H](O)[C@@H](O[C@@H]2O[C@H](CO)[C@H](O)[C@@H]3O[C@]4(O[C@@H]23)O[C@H]([C@@H](N)CO)[C@H](O)[C@@H](O)[C@H]4O)[C@@H]1O	.	.	.	-7%
N#CC(C#N)=NNc1ccc(S(N)(=O)=O)cc1	-5%	-74*	?	-4%
NC(Cc1ccc(F)cc1)c1csc(Nc2ncccn2)n1 (centres undefined)	.	-68*	?	-5%
Nc1ccc(CC(N)c2csc(Nc3ncccn3)n2)cc1 (centres undefined)	.	-75*	-67*	-4%
COc1ccc(OC)c(N2C(=O)/C(=C/c3ccco3)C(=O)NC2=S)c1	-23%	-10	-71*	-7%
COc1cc([N+](=O)[O-])c2ncccc2c1[N+](=O)[O-]	.	?	-83*	-12%
Oc1ccc2c3c1O[C@H]1[C@@H](O)C=CC4[C@@H](C2)NCC[C@@]341 (some centres undefined)	.	.	.	-2%
C=Cn1ccnc1P(=S)(c1ccn(C)c1)c1nccn1C=C	1%	-8	2	1%
[Cl-].[Cl-].[Hg+2]	.	.	.	-12%
CCCCc1ccc(C(=O)O)nc1	11%	-68*	-87*	3%
CNc1ccc2nc3ccccc3[n+](C)c2c1	-3%	.	-75*	-2%
COc1ccc2[nH]c3c(c2c1)CCN=C3C	1%	?	-70*	-5%
CN(C)C1C(=O)C(C(N)=O)=C(O)C2(O)C(=O)C3=C(O)c4c(O)cccc4C(C)(O)C3C(O)C12 (centres undefined)	-2%	-68*	?	-4%
Cn1nc(-c2ccccc2)nc2c(=O)n(C)c(=O)nc1-2	.	.	.	-10%
SMILES	Eya2 inh	CtBP-E1A inh	Six1-Eya2 inh	Glioma ERSR ind
O=C(CCN1CCOCC1)Nc1ccc(Br)cc1C(=O)c1ccccc1	-2%	-85*	-74*	-2%
C/C=C(/C)C(=O)O[C@H]1C(C)=C2[C@H]([C@@H]1OC(=O)CCCCCCC)[C@@](C)(OC(C)=O)C[C@H](OC(=O)CCC)[C@@]1(O)[C@H]2OC(=O)[C@@]1(C)O	-29%	.	.	0.016µM*!
Oc1c(Cl)cc(Cl)cc1CN1CCN(Cc2ccccc2)CC1	0%	-6	-73*	-3%
CC(C)[C@@]1(NC(=O)[C@H]2C[C@H]3c4cccc5[nH]cc(c45)C[C@@H]3N(C)C2)O[C@]2(O)[C@H]3CCCN3C(=O)CN2C1=O (tested in a mixture with another compound)	.	.	.	-5%
C#C[C@]1(OC(=O)CCCCCC)CC[C@H]2C3CCC4=CC(=O)CC[C@@H]4[C@H]3CC[C@@]21C (some centres undefined)	.	.	.	-4%
Cc1ccc2c(Cl)cc(Cl)c(O)c2n1	.	-65*	?	28µM*!
COc1cc(CC(C)N)c(OC)cc1Br (centres undefined)	.	.	.	-3%
CN(C)C(=O)Oc1c(Cl)cc(Cl)c2cccnc12	10%	-5	10	-3%
C[C@H]1[C@@H]2Cc3ccc(O)cc3[C@]1(C)CCN2C	.	.	.	-3%
N#C/C(=C\c1ccc(O)c(O)c1)C(=O)NCCCNC(=O)/C(C#N)=C/c1ccc(O)c(O)c1	2%	.	.	37µM*
CCNC(C)Cc1ccc2c(c1)OCO2 (centres undefined)	.	.	.	-6%
CC1CCN(S(=O)(=O)c2ccc(NN=C(C#N)C#N)cc2)CC1	-30%	.	.	.
Cc1cccc(N=Nc2ccc(N(C)C)cc2)c1	-2%	?	-72*	-5%
CN(C)[C@@H]1C(=O)C(C(N)=O)=C(O)[C@]2(O)C(=O)C3=C(O)c4c(O)ccc(Cl)c4[C@](C)(O)[C@H]3C[C@@H]12	.	.	.	-5%
COc1ccc(C2CC(c3c(O)n(CCc4ccccc4)c(=O)[nH]c3=O)=NN2)cc1OC (centres undefined)	-4%	-26	-68*	-4%
CC(=O)Nc1ccc(OC(=O)N2CCN(/[N+]([O-])=N/Oc3ccc([N+](=O)[O-])cc3[N+](=O)[O-])CC2)cc1	.	.	.	-11%
CN(C)c1ccccc1	.	3	7	2%
CCCCCCCCc1ccc(O)cc1	2%	-2	1	0%
